In PubChem BioAssay AID651784 (National Center for Advancing Translational Sciences (NCATS), 2012):
Results filed as inconclusive are left out. Activity calls are given as the source filed them. The call rests on the fitted dose curve; in most records, active means well fitted inhibition curve with a large enough effect; inconclusive means small, poorly fitted or top-dose-only effect; inactive means no such curve, though single readings can be large or run the other way.
Potency means the concentration at half of the fitted maximal effect.

Experiment: Acumen qHTS Assay for Inhibitors of the mTORC1 Signaling Pathway in MEF (Tsc2-/-, p53-/-) Cells: Hit Validation;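 further: phospho-rpS6 Ser235/236 immunofluorescence normalized to propidium iodide cell count; nearly all actives have a fitted effect of over 65% in size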;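 on activity change, negative = inhibition: cells exposed to compound for 24 hours; plate controls were DMSO for no effect and 7.5 nM rapamycin control for full effect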
Conditions: Acumen imaging; activity change, negative = inhibition: at 37.3 µM (top of the series)
`COc1ccc(-c2ccc(CCC(=O)O)n2-c2cc(Cl)ccc2O)cc1` showed an activity change, negative = inhibition of -7.48%.
In the case of `Cc1ccc(CN2C(=O)C(O)(CC(=O)c3ccc(C)cc3)c3ccccc32)cc1` (stereo not drawn), the Potency is reported as 4.65 µM (active).
`O=C(CN(CCc1ccccc1)S(=O)(=O)c1ccccc1)NCc1ccc(Cl)cc1` showed an activity change, negative = inhibition of -3.71%.
Molecule `Cc1cc(C)c(NC(=O)c2sc3nc(C)cc(C)c3c2NC(=O)c2ccccc2)c(C)c1` has an activity change, negative = inhibition of -8.54%.
With `Cc1ccccc1CN1C(=O)C(O)(CC(=O)c2ccccc2)c2cc(Cl)ccc21` (stereo not drawn) the activity change, negative = inhibition was -65.2%.
In the case of `CCC(C)S(=O)(=O)c1oc(-c2ccc(F)cc2)nc1S(=O)(=O)c1ccc(F)cc1` (stereo not drawn), the Potency is reported as 1.31 µM (active).
Molecule `CCc1ccc(-n2c(=O)c3c4c(sc3n(CC(=O)c3ccc(F)cc3)c2=O)CCC4)cc1` has an activity change, negative = inhibition of -153%.
With `Cc1ccc(S(=O)(=O)c2nnn3c2nc(NCc2cccs2)c2sccc23)cc1` the activity change, negative = inhibition was -1.4%.
In the case of `CCN(C(=O)C(NS(=O)(=O)c1ccc(Br)s1)c1ccccc1)c1ccc(C)c(C)c1` (stereo not drawn), the activity change, negative = inhibition is reported as -46.3%.
In the case of `CCS(=O)(=O)c1ccccc1C(=O)N(Cc1cccnc1)c1nc2cc(C)c(C)cc2s1`, the activity change, negative = inhibition is reported as -10%.
`O=C(Nc1ccc(F)c(Cl)c1)c1cc(S(=O)(=O)N2CCCc3ccccc32)ccc1F` showed an activity change, negative = inhibition of -51.1%.
For `CCCN(CCC)CCCNC(=O)C1CCN(c2nc3ccc(CC)cc3s2)CC1`, the Potency was 11.7 µM (active).
With `CS(=O)(=O)N(CC(=O)NCCc1ccccc1)c1cc(C(F)(F)F)ccc1Cl` the activity change, negative = inhibition was 30.3%.
Molecule `COc1ccc(-c2nc(S(=O)(=O)c3ccc(Cl)cc3)c(N3CCCCCC3)o2)cc1` has an activity change, negative = inhibition of 2.12%.
For `COc1ccc(NC(=O)c2c(NC(=O)COc3ccccc3)sc3c2CCC(C)C3)cc1` (stereo not drawn), the activity change, negative = inhibition was 6.92%.
Molecule `CCN(CC)CCNC(=O)c1ccc(Cn2c(=O)c3cccn3c3cccnc32)cc1` has an activity change, negative = inhibition of -24.3%.
For `COc1ccccc1C(=O)Nc1ccc2nc(N3CCC(C)CC3)cc(C)c2c1`, the activity change, negative = inhibition was -19.9%.
For `COc1ccc(-c2ccc(CCC(=O)O)n2-c2ccccc2O)cc1`, the activity change, negative = inhibition was -2.33%.
`COc1ccc(OCC(=O)Nc2ccc3nn(-c4ccc(OC)cc4)nc3c2)cc1` showed an activity change, negative = inhibition of 11.1%.
In the case of `COc1cc(NC(=O)CSc2ccc(-c3ccccn3)nn2)cc(OC)c1`, the activity change, negative = inhibition is reported as -6.23%.
`CCCSc1oc(-c2ccco2)nc1S(=O)(=O)c1ccc(Br)cc1` gave an activity change, negative = inhibition of 4.39%.
`CC[C@H](CO)Nc1nc(NCc2ccccc2)c2ncn(C(C)C)c2n1` gave an activity change, negative = inhibition of -22.4%.
With `CC(C)c1nnc(NC(=O)c2nc(S(=O)(=O)Cc3ccccc3)ncc2Cl)s1` the activity change, negative = inhibition was -86.2%.
